Many of the other results were omitted from the sample, so hits are more common in it than they were.
Tg IFNy HTS = inhibitors of Toxoplasma gondii growth with IFN-gamma | activity change, negative = inhibition, % (no concentration beside the values) | hit rate 3.8% among 69,000 | AID 1259416 | Toxoplasma gondii growth in IFN-gamma-treated host cells; active compounds read low; in the data active = activity change below about -70%, passing the limit was not always enough;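 note: host cells are HeLa cells infected with Toxoplasma gondii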
* hit, by the source's call; i = inactive; ! = not active in a repeat.

SMILES | Tg IFNy HTS
C[C@H]1CN([C@@H](C)CO)C(=O)CCCn2nncc2CO[C@H]1CN(C)C(=O)Nc1ccc(-c2cccs2)cc1 | 215
O=C(NCCc1c[nH]c2ccccc12)C1CCN(c2ncnc3c2oc2ccccc23)CC1 | -50
C[C@@H]1CN([C@H](C)CO)C(=O)c2cc(-c3cccc(C(=O)N(C)C)c3)cnc2O[C@H]1CN(C)C(=O)Cc1ccccn1 | 12
CC1CCN(C(=O)c2csc(-c3ccc(N4CCCC4)nc3)n2)CC1 | -47
CN(C)CC1CN(S(=O)(=O)c2cccs2)Cc2nccn2C1 (centres undefined) | -3
CCCC(C)c1nnc(NC(=O)c2ccc(NC(C)=O)cc2Cl)s1 (centres undefined) | 0
Cc1noc(C)c1S(=O)(=O)Nc1cccc2c1O[C@@H](CN(C)Cc1ccc(C(F)(F)F)cc1)[C@@H](C)CN([C@H](C)CO)C2=O | -30
O=C(Nc1ccc(F)cc1)N1C[C@@H]2[C@H](c3ccccc31)[C@H](CO)N2Cc1ccccc1Cl | 37
O=C(c1ccc(Br)cc1)N1CCc2c([nH]c3ccccc23)C1c1ccc(F)cc1 (centres undefined) | -94*
CN(C)c1ccc(CNC(=O)c2nc(Nc3ccc(F)cc3)c3ccccc3n2)cc1 | 14
CCCN1Cc2ccccc2C2(CCN(CC(=O)N(C)C)CC2)C1 | 13
COc1ccc(-c2nc(C)c(CCNC(=O)C(=O)Nc3cccc(C)c3)s2)cc1 | -29
CC(=O)NC(Cc1c[nH]c2ccccc12)C(=O)OCc1cc(C(F)(F)F)cc(C(F)(F)F)c1 (centres undefined) | 15
CCc1[nH]c2ccc(CNc3cc(COC)ncn3)cc2c1C | -78*
Cc1nc(-c2cnn3c(C)cc(C(F)(F)F)nc23)no1 | 42
O=S(=O)(c1ccc(F)c(Cl)c1)N1CCc2nc(-c3ccccc3)sc2C1 | 16
Cc1onc(-c2ccccc2)c1C(=O)Nc1cccnc1 | 23
C[C@@H]1CN([C@@H](C)CO)C(=O)c2cccc(NS(=O)(=O)c3ccc(F)cc3)c2O[C@H]1CN(C)Cc1ccc(Cl)c(Cl)c1 | -64
CCOCCCNC(=O)C1=C(C)C(=O)OC12CCN(S(=O)(=O)c1cccs1)CC2 | 4
COc1cc2c(=O)c(-c3ccc(O)cc3)coc2cc1O | -56
COCC1c2nnn(C)c2CCN1S(=O)(=O)c1cn(C)cn1 (centres undefined) | 6
CNC(=O)c1ccc(-c2nc(CN3CCN(S(=O)(=O)c4c(C)cc(C)cc4C)CC3)c(C)o2)cc1 | -96*
CCN1c2cc(C)ccc2-n2cccc2C12CCN(C(=O)Nc1cccc(C)c1C)CC2 | -8
CC1=NN(c2ccccc2)C(=O)C1CCC(=O)O (centres undefined) | -6
C[C@@H]1CCCCO[C@H](CN(C)S(=O)(=O)c2ccc(F)cc2)[C@H](C)CN([C@H](C)CO)C(=O)c2cc(N(C)C)ccc2O1 | i
SMILES | Tg IFNy HTS
CCC1(O)CC2CN(CCc3c([nH]c4ccccc34)C(C(=O)OC)(c3cc4c(cc3OC)N(C)C3C(O)(C(=O)OC)C(C(=O)OC)C5(CC)C=CCN6CCC43C65)C2)C1 (centres undefined) | -86*
O=C(C[C@H]1NCCC[C@@H]1O)Cn1cnc2cc(Br)c(Cl)cc2c1=O | -80*
COCCN1C(=O)CCc2cc(NC(=O)c3ccc(C)cc3)ccc21 | -5
CCC(=O)Nc1cccc(-c2cn3ccc(C)cc3n2)c1 | -12
O=C(NCCc1nc(-c2cccnc2)n[nH]1)C1c2ccccc2Oc2ccccc21 | -9
CN(C)Cc1nc2c(o1)CN(S(=O)(=O)c1ccccc1)C2 | -41
CC(C)NC(=O)C1CC(=O)N(CCc2c[nH]c3ccc(Cl)cc23)C1 (centres undefined) | 286
CCOC(=O)c1csc(-c2cccnc2)n1 | -36
Brc1c(NC2=NCCN2)ccc2nccnc12 | 11
Cc1cc(C)n2nc(C(=O)N3CCOC(Cc4ccccc4Cl)C3)cc2n1 (centres undefined) | -10
O=C(c1cc2cccnc2n(Cc2ccc(F)cc2)c1=O)N(Cc1ccccc1)Cc1ccccc1 | 78
O=C(Nc1ccc(F)cc1)Nc1nc(SCc2ccc(F)cc2)ns1 | -110*
COCC#Cc1ccc2c(c1)O[C@H](CN(C)C(=O)C1CCOCC1)[C@H](C)CN([C@@H](C)CO)S2(=O)=O | 51
Cc1nn(S(=O)(=O)c2ccccc2)c(C)c1Cc1csc2ccc(Cl)cc12 | -89*
O=C(c1cc2cccnc2n(Cc2ccc(F)cc2)c1=O)N1CCCC1 | 50
CCc1nc(SCc2nnc(-c3ccc(C)cc3)o2)c2c(C)c(C)sc2n1 | -32
Cc1ccc(NC(=O)N2CCc3nc(-c4ccccc4)sc3C2)cc1C | 101
CCN(CC)C(=O)c1cc(=O)n(CC(=O)Nc2ccc(F)cc2F)c2ccccc12 | 14
O=C(Cc1c(F)cccc1Cl)NC(=O)NCCc1c(F)cccc1Cl | -83*
CCc1cnc(N2CCc3ncnc(C4CC4)c3CC2)nc1 | -7
O=C(C1CCC1)N1CCc2c([nH]c3ccccc23)C1c1ccc(Cl)cc1 (centres undefined) | -40
Cc1nn2cnnc2c(C)c1CCC(=O)Nc1cccc(-c2ccc(F)cc2)c1 | -31
Cc1ccccc1OCC(=O)OC(C)CN1CCOCC1 (centres undefined) | 219
CCOC(=O)c1cccnc1-c1cccc(NC(C)=O)c1 | 13
Cn1ccc2c(-c3cc(N)nc(N4CCOCC4)n3)ccnc21 | -17
SMILES | Tg IFNy HTS
O=C(Nc1cccc2ccccc12)NC1CCCCC1 | -93*
CC(C)CN1CC[C@H]2[C@@H]1CCN2S(=O)(=O)c1cccs1 | -4
O=C(OCCOCCO)c1ccccc1Nc1cccc(C(F)(F)F)c1 | 39
CN(C)CC(=O)N1CCc2ncnc(-c3ccsc3)c2CC1 | -12
CC(C)C(=O)c1cc2c(s1)CCN2S(C)(=O)=O | -85*
CN1CCN(c2ccc3ccc(C(=O)Nc4cccc(F)c4)cn23)CC1 | -1
Cc1ccc(NC(=O)Nc2ccc(-c3nc(-c4cccc(Br)c4)co3)cc2)cc1 | 1
CC1CCCCN1C(=O)c1cc(-c2cnc(-c3ccccc3)nc2)cn1C (centres undefined) | i
Cc1cc(C)n(Cc2nc(-c3ccc(NC(=O)/C=C/c4ccccc4)cc3)oc2C)n1 | -43
CCN(C)C(=O)c1ccc2ccc(N(C)Cc3ccc(OC)cc3)n2c1 | -49
COc1cccc(-c2nc3c(s2)CN(S(=O)(=O)c2cccc(Cl)c2)CC3)c1 | -36
COc1ccc(CCNC(=O)C2CCCN2C(=O)Nc2ccc(C)cc2)cc1OC (centres undefined) | 23
O=C(O)c1ccccc1Nc1cccc(C(F)(F)F)c1 | -73*!
CO[C@@H]1CN(C)C(=O)c2cc(NC(C)=O)ccc2OC[C@H](C)N(S(C)(=O)=O)C[C@H]1C | 23
O=C(c1nc(-c2cccc(F)c2)n2c1CCCCC2)N1CCCCCC1 | -87*
CN(C)CCN1C[C@@H]2CN(S(=O)(=O)Cc3ccccc3)C[C@H]2C1=O | 2
Cc1nc(-c2ccc(CNC(=O)c3cc(CC(C)C)nn3C)cc2)no1 | -78*
CCN(CC)Cc1cccc(C(=O)Nc2ccccc2CO)c1 | 4
C=CCn1c(=O)c2cnc(Nc3ccc(N4CCN(C)CC4)cc3)nc2n1-c1cccc(C(C)(C)O)n1 | -71*
Cc1nn(CC(=O)NCCN2CCCCC2C)c(=O)c2nc(-c3ccccc3)sc12 (centres undefined) | 25
CCC(CO)N(Cc1ccsc1)C(=O)c1cccc(F)c1OC (centres undefined) | 15

Compound activity: PubChem, Broad Institute
